# Measured values: PubChem BioAssay (NCI)
# About 83,000 compounds went through this panel and 20% of them were active in at least one assay; those are over-represented in the sample as a whole.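 Method: cells in 96-well plates; compound added at one concentration; 48 h incubation; percent growth measured; values under 10 scored active.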 Unmarked numbers belong to inactive results. Calls of active or inactive are those of the source.
# Experiments:
# Assay in all cases: NCI-60 one-dose screen, 48 h (100 = growth as untreated, 0 = no growth, -100 = all killed)
# Settings in all cases: 10 µM unless noted
# [1] = test system: BT-549 breast
# [2] = test system: MDA-MB-435 melanoma
# [3] = test system: SW-620 colon
# [4] = test system: MCF7 breast
# [5] = test system: HCT-116 colon
# [6] = test system: HCC-2998 colon
# [7] = test system: KM12 colon
Structure (SMILES),growth [1],growth [2],growth [3],growth [4],growth [5],growth [6],growth [7]
Cc1nn(-c2ccccc2)c2nc3c(nc12)C(=O)CCC3,90.9%,98.1%,105%,84.9%,91.6%,92%,87.1%
c1ccc(Nc2nnc(-c3cc(-c4cccnc4)n(-c4ccccc4)n3)s2)cc1,85.8%,80.7%,97.1%,95.7%,76.8%,72.5%,60.3%
COc1ccc2c(c1)nc(N)c1c3ccccc3cn21,88.4%,2.56% (active),56.8%,44.8%,59.1%,103%,63%
COc1cc(/C=C/C(=O)N2CCN(C(=O)/C=C/c3ccccc3)CC2)cc(OC)c1OC,104%,111%,109%,110%,105%,102%,118%
Cc1ccc2c(c1)C(=O)/C(=C/c1ncc([N+](=O)[O-])n1C)O2,-25.9% (active),-80.6% (active),-32.5% (active),-1.55% (active),7.67% (active),-44% (active),-48.4% (active)
COc1cc2c(cc1OC)C1CCN3C(=O)CCC3N1CC2 (configuration not stated),107%,113%,106%,103%,109%,101%,109%
ClC1=C(Cl)C(Cl)=C(Cl)C1=Cc1ccc(Cl)cc1,-38.9% (active),-42.3% (active),-83.9% (active),25%,-84.1% (active),30.9%,-69.6% (active)
C=C1c2c(C)nn(-c3ccc(C#CCOC4OC(CO)C(O)C(O)C4O)cc3)c2N(C)C23C[C@H]1C1(C)c4c(C)nn(-c5ccc(C#CCOC6OC(CO)C(O)C(O)C6O)cc5)c4N(C)C(C)(C[C@H]12)C3 (some centres not stated),3.47% (active),0.0883% (active),11.6%,-0.735% (active),0.942% (active),-3.04% (active),-23.3% (active)
COc1cc(C2C=C(c3ccc(C)cc3)Nc3nc(SC)[nH]c(=O)c32)ccc1Oc1ccnc2cc(Cl)ccc12 (configuration not stated),87.9%,55.3%,93.3%,56.9%,64.5%,95.9%,60.5%
Cn1cc(-c2csc(-c3c[nH]c4ncccc34)n2)c2cc(Br)cnc21,45.5%,33.8%,39.2%,35%,5.99% (active),64.2%,63.1%
O=C(Cc1ccccn1)C(F)(F)C(F)(F)C(F)(F)F,127%,113%,109%,97.3%,104%,100%,135%
O=C(O)c1ccc(NC(=O)c2cccc(Nc3ccnc(C(F)(F)F)c3)c2)cc1,95.8%,106%,103%,96.8%,95%,104%,107%
COc1ccc2[nH]cc(/C=C3/C(=O)Nc4ccc(Cl)cc43)c2c1,40.9%,22.9%,53.7%,40.7%,13.5%,43.9%,3.07% (active)
c1ccc(N2CCN(c3nncc4ccccc34)CC2)nc1,104%,104%,104%,105%,103%,117%,104%
COC(=O)[C@]12CC[C@@H](C)[C@H](C)[C@@H]1C1=CC[C@@H]3[C@@]4(C)C=C(O)C(=O)[C@@]5(C)COC(=C54)C[C@@]3(C)[C@]1(C)CC2,-66.6% (active),-60.9% (active),-65.6% (active),-70.5% (active),-86.4% (active),-83.3% (active),-74.2% (active)
Fc1ccc(-c2nnc(/C=C/c3cn(-c4ccccc4)nc3-c3ccccc3)o2)cc1,86.6%,100%,86.6%,94%,57%,95%,102%
